From PubChem BioAssay AID1741 (Vanderbilt High Throughput Screening Facility, 2009)
Hit rate of the full screen: of about 1,700 compounds, about 150 (8.8%) were called active. Not shown: some 19% with an inconclusive outcome.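 How the source made its calls: active means fluorescence change differing from the plate's solvent-only control wells at 99.7% confidence in both duplicates, whether higher or lower; inconclusive means differs from solvent controls in only one of two duplicates; inactive means the rest.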 These entries were drawn from the full list.

Target: Muscarinic acetylcholine receptor M4 (Rattus norvegicus) (UniProt P08485)
Experiment: rat M4 muscarinic receptor activation – cell-based, agonist mode, counter-screen for M1 allosteric modulator project, confirmation (AID 1741)
Settings: CHO M4/Gqi5 cells, Fluo-4 calcium fluorescence, at 10 µM, actives lie on both sides

Chain of Muscarinic acetylcholine receptor M4 (Rattus norvegicus) (P08485 whole entry, looked up): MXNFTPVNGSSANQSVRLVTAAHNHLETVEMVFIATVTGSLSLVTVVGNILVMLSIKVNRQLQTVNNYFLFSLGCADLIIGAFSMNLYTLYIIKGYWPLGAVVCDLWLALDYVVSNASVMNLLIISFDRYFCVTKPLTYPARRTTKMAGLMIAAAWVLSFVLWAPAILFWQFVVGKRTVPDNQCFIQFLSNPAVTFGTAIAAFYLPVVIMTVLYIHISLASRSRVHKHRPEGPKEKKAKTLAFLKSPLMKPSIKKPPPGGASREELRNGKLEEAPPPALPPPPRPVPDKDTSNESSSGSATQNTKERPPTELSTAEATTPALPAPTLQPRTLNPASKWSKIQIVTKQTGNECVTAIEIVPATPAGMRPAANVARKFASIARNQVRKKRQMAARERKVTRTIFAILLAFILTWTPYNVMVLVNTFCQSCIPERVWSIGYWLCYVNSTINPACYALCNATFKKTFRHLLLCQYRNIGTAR

| SMILES | fluorescence change (max-min) |
| --- | --- |
| CN1C(=O)c2ccc(NC(=O)c3c(F)c(F)c(F)c(F)c3F)cc2C1=O | -27.8 (inactive) |
| COc1ccccc1N1CCN(C(=O)c2c(-c3c(Cl)cccc3Cl)noc2C)CC1 | -27 (inactive) |
| CC(=O)OC(C)C[N+](C)(C)C (stereo unspecified) | 146 (active) |
| CC(C)OCCCNc1ncnc2c1[nH]c1ccc(F)cc12 | -4.51 (inactive) |
| COc1ncnc2c1N=C1CC(C)(C)CC(N)=C1S2 | 136 (active) |
| COc1ccc(N(CC(=O)NC(C)(C)C)C(=O)c2ccco2)cc1 | -53.4 (inactive) |
| Nc1ccc(SCCN2C(=O)c3ccccc3C2=O)cc1 | -77.3 (inactive) |
| Cc1ccc2oc(=O)c3cnn(CC(=O)N4CCN(c5ccccn5)CC4)c3c2c1 | -22 (inactive) |
| CCOc1ccc(NC(=O)N2CC=C(n3c(=O)[nH]c4ccccc43)CC2)cc1 | -26.4 (inactive) |
| COc1ccc(N(C(=O)c2cccnc2)S(=O)(=O)c2ccc3c(c2)n(C)c(=O)n3C)cc1 | -59.4 (inactive) |
| COC(=O)c1ccc(CSc2nc3ccccc3c(=O)n2-c2cccc(OC)c2)o1 | -28.9 (inactive) |
| CCCOc1ccccc1C1CC(=O)Nc2cc3c(cc21)OCO3 (stereo unspecified) | -71.7 (inactive) |
| O=C(NCCC1=CCCCC1)C1CCN(Cc2cnn(-c3ccccc3)c2-n2cccc2)CC1 | -67.1 (inactive) |
| CCOc1ccc2[nH]c(=O)c(CN(Cc3nnnn3Cc3ccccc3)CC3CCCO3)cc2c1 (stereo unspecified) | -7.46 (inactive) |
| CCOC(=O)c1cc2n(c1N)-c1ccccc1C2=O | 2020 (active) |
| O=C(Nc1nc(-c2ccc3c(c2)OCO3)cs1)c1ccncc1 | -52 (inactive) |
| O=C(Nc1cccc(NC(=O)N2CCN(c3ccccc3)CC2)c1)N1CCN(c2ccccc2)CC1 | -12.4 (inactive) |
| O=C(CSCc1cccs1)N1CCCC1 | -76.4 (inactive) |
| O=C1c2ccccc2-c2ncnc3c(N4CCOCC4)cc(N4CCOCC4)c1c23 | -22.7 (inactive) |
| CC(C)(C)c1cc(CN2CCN(CCC#N)CC2)cc(C(C)(C)C)c1O | -27.3 (inactive) |
| CC(=O)Nc1ccc(NC(=O)CN2CCCC(C)C2)c(Cl)c1 (stereo unspecified) | -37.2 (inactive) |
| CCOc1ccc2nc(N3CCCN(C(=O)Nc4ccccc4C)CC3)c(C#N)cc2c1 | 246 (active) |

| SMILES | fluorescence change (max-min) |
| --- | --- |
| c1ccc2c(c1)OCC(CNc1ncnc3nc[nH]c13)O2 (stereo unspecified) | 1130 (active) |
| O=C(Nc1cccc(-c2nnc(-c3ccccc3)o2)c1)C1CCCO1 (stereo unspecified) | -67.5 (inactive) |
| Cc1nc(CNS(=O)(=O)c2ccc(Oc3ccccc3)cc2)cs1 | 2.92 (inactive) |
| c1n[nH]c(NCc2ccc3c(c2)OCO3)n1 | -28.2 (inactive) |
| CCN=C1SC(CC(=O)Nc2ccc(C)cc2)C(=O)N1CC (stereo unspecified) | -71.4 (active) |
| COCCNC(=O)C(c1ccc(C)o1)N(Cc1cccs1)C(=O)c1snc(C(N)=O)c1N (stereo unspecified) | -6.44 (inactive) |
| O=C(NCCc1ccc2c(c1)OCCO2)c1cc2ccccc2o1 | -9.99 (inactive) |
| CCOc1cc(-c2nc3cc(C)ccn3c2NCC2CCCO2)ccc1O (stereo unspecified) | -60.7 (inactive) |
| CCOC(=O)C1CCCN(C(=O)c2ccc(CS(=O)(=O)c3ccc(Br)cc3)o2)C1 (stereo unspecified) | -59.9 (inactive) |
| CC1CCCC(C)N1C(=O)CN1CCN(c2nc(-c3ccc(F)cc3)cs2)CC1 (stereo unspecified) | -9.73 (inactive) |
| FC(F)(F)COc1nc(N2CCCCC2)nc(N2CCNCC2)n1 | -26.5 (inactive) |
| Cc1ccc(S(=O)(=O)Nc2ccc3ncccc3c2)cc1 | -7.21 (inactive) |
| Cc1nn2c(c1-c1ccccc1)N=C(c1ccco1)CC2c1ccccc1 (stereo unspecified) | 5.67 (inactive) |
| Cc1cc2cc(CN(Cc3cccs3)Cc3nnnn3CC3CCCO3)c(=O)[nH]c2cc1C (stereo unspecified) | -27 (inactive) |
| COc1ccc2[nH]c(=O)c(CN(CC3CCCO3)C(=O)Nc3ccccc3)cc2c1 (stereo unspecified) | -53.6 (inactive) |
| COc1ccc(Nc2oc(-c3ccccc3Cl)nc2C#N)cc1 | -74.3 (inactive) |
| COc1ccc(C2C(C(=O)N3CCN(c4ccc(OC)cc4)CC3)c3ccccc3C(=O)N2C)cc1 (stereo unspecified) | -57.8 (inactive) |
| C(=N\n1cnnc1)/c1cccnc1 | -25.3 (inactive) |
| Cn1c(C(=O)NCCc2ccsc2)cc2c(=O)n(C)c3ccccc3c21 | -42.5 (inactive) |
| CCN(CC)c1ccc2cc(C(=O)O)c(=O)oc2c1 | 137 (inactive) |
| O=C(c1ccccc1)c1ccc(OC(=O)N2CCCC2)cc1 | -25.9 (inactive) |
| COc1ccc2nc(N3CCCC(O)C3)c(C#N)cc2c1 (stereo unspecified) | 176 (active) |

| SMILES | fluorescence change (max-min) |
| --- | --- |
| COc1ccccc1N1CCN(C(=O)c2cn(-c3ccccc3)nc2-c2cccnc2)CC1 | -73.3 (inactive) |
| CCCN1CC=C2C(C#N)=C(N)C(C#N)(C#N)C(c3cc(OC)ccc3OC)C2C1 (stereo unspecified) | 84.1 (inactive) |
| CCOc1nc(-c2ccc(OC)cc2)ccc1-c1noc(-c2cc(OC)c(OC)c(OC)c2)n1 | 18.4 (inactive) |
| COc1ccc(C(C(O)C(=O)c2c[nH]c3ccccc23)N2CCN(c3ccccc3)CC2)cc1 (stereo unspecified) | -6.79 (inactive) |
| CC(NC(=O)CSc1nc2c(cc1C#N)CN(C)CC2)c1ccccc1 (stereo unspecified) | -18.9 (inactive) |
| Cc1nc2ccccc2c2oc(C(=O)NCC3CCCO3)cc12 (stereo unspecified) | -66.7 (inactive) |
| Fc1ccc2[nH]c3c(N4CCSCC4)ncnc3c2c1 | -68.8 (inactive) |
| O=C(Cn1cc(C(=O)c2cccs2)c2ccccc21)NCc1cccs1 | -25 (inactive) |
| COc1ccccc1NC1=NC(c2ccc(Cl)cc2)N=C(N)N1 (stereo unspecified) | -38.9 (inactive) |
| COc1ccccc1NC(=O)CSc1nnc(Cn2nnc(-c3ccccc3)n2)n1-c1ccccc1 | -51.1 (inactive) |
| COc1cccc(-n2cc3c(c2-c2ccccc2)c(=O)n(C)c(=O)n3C)c1 | -42.2 (inactive) |
| COc1cccc2c(C)c(C(=O)O)[nH]c12 | -9.04 (inactive) |
| CCOc1cc(N2CCOCC2)c(OCC)cc1NC(=O)COc1cccc2cccnc12 | -39.2 (inactive) |
| CC(C[N+](C)(C)C)OC(N)=O (stereo unspecified) | 11.8 (inactive) |
| O=C(CSc1nnc(-c2ccco2)n1Cc1ccccc1)NC(=O)NCc1ccco1 | -23.1 (inactive) |
| O=C(O)c1ccc(COCC(F)(F)F)cc1 | -14 (inactive) |
| CCn1c(NCCc2ccc(OC)c(OC)c2)nc2c1c(=O)n(C)c(=O)n2C | -47.9 (inactive) |
| N#CC1=C(N)Oc2c(sc3ccccc23)C1c1ccco1 (stereo unspecified) | 50 (inactive) |
| Cc1cc(NC(=O)COc2ccc(Cl)cc2Cl)n(CCC#N)n1 | -13.8 (inactive) |
| COc1cc(C(=O)Nc2oc(-c3ccccc3)c(-c3ccccc3)c2C#N)cc(OC)c1OC | -47.4 (inactive) |
| COc1ccc(CCNC(=O)C2CCN(c3nn4c(=O)cc(C)nc4s3)CC2)cc1OC | -40 (inactive) |
| COc1ccc(NC(=O)C2CCCN(S(=O)(=O)c3cccc4cccnc34)C2)cc1OC (stereo unspecified) | -56.1 (inactive) |
